The values that follow come from the supplement of paper PMC6555819.

For one assay, the system named is RARg homodimer (NR concentration 270 nM). Briefly: PBM binding z-score (relative to random genomic background probes); higher = stronger binding; sequences stand for … in GC…GCGATTGACAGCGTAGAATGAAGG
In short, it runs like this: (§1)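 Binding z-scores were set against random background probes. The data came from custom Agilent 4×180K protein-binding microarrays carrying double-stranded probes with 34-nt variable regions, incubated 1 h with ligand-free nuclear receptor dimers. Partner-specific antibodies detected binding, and scanned fluorescence was regression-normalized.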
As to GATACAGGGTCAGGTAGAGGCCAGAGTATGGAAA, the PBM binding z-score is 4.46.
Still for that read-out and setting: with TTACCAAGGTGAGCTGAGGTCCTTGATCCAACTC the figure was 0.227.
Take AGAACGAGGGCAATGAGTTGAGAGCACGGGTGGC: the PBM binding z-score stood at 1.58.
Same read-out and setting: in the case of ATCGATAGGTCGTGAGGTGAGTATACAGAAAGGC it was 1.84; in that of GATACAGGGTCAAGGCAAGAGTACGCGTATTGAT, 5.14; in that of TCTAGTTGGTCACGCAGGTCACACACGACGGGTA, 3.7.
Regarding CTCGAAAGGTCGTGCTCAGGTGACTATACCAAAC, the PBM binding z-score came to 3.82.
Consider CATACTGGGCCAAAGGTCATTGATTCCAATGCTC, for which the PBM binding z-score is 5.04.
On the same count and under the same terms, in the case of TCGAGTAGGTTACCAATAGGGCATTCAGCTTTCT it was 0.593.
CGTCCAAGGTCAAGGTCAGTGATAGAGACTCGAA yielded a PBM binding z-score of 7.67.
Regarding ATATGTAGGATACATCCGGGTCATTCAGGCTATG, the PBM binding z-score was 1.43.
On to TCTAGTTGGTCAAGGAGGTCACACACGACGGGTA, for which the PBM binding z-score was found to be 4.29.
Turning to GCATATACGTAATACAAGGTGAAAGTCCGATTGT, the PBM binding z-score turned out to be 0.62.
The same measure, in the same setting: in the case of ACTAGTTGGACAGCTGAGGTCACACACAATTCGG it was 3.43; in that of CCTAGTTGGTCAAGGTCACACGCGCTATAGGTAC, 4.72; in that of ATATGTAGGTTACGGGTCATTCAGGTTGGTTCGC, 2.58.
With ATCGAAAGCTCGTGAGGTGAGTATACAGAAAGGC, the PBM binding z-score came to 0.239.
On the same count and under the same terms, with CCTATTAGTTGACCATCAGGGCAACCGAAGCTCG the figure was 0.807; with TCGAGTAGGTGAGTCGGGGCATTCAGCCAACATA, -0.378; with ACTAGTTGGTCAGCTGAGCTCACACACAATTCGG, 0.577.
Same read-out and setting: in the case of TCTTGTAGATCAAAGGGTAAGAAAGCCGAAGCCT it was -0.178.
TATACAGGGTCAAAGGCCAGAATACGAATGTCGA returned a PBM binding z-score of 5.1.
On the same count and under the same terms, in the case of TCTCGGAGGACATGAAGGTCAGAGCTTTCCAGAG it was 2.57; in that of TTACCAAGGTGAAGGTCGTTGAGCCCTCTGTAGA, 1.08.
Same read-out and setting: in the case of TCTGCTAGGTCAGTTGGTCAGCTATCGAGCTGCC it was 3.33; in that of ACTAGCAGGCGAAGGGTCACTCAAGATTAGTCCG, 3.42.
ATATGTAGGCTATCGGGTCATTCAGTTTGCGCAT showed a PBM binding z-score of 1.52.
Still for that read-out and setting: with ATATGTACGTTACATCCGGGTCATTCAGGCTATG the figure was 1.24; with CCTGCTAGGTCAATGGTCAGCGAAAGCAGCTCGC, 4.18; with TCTTGGAGATCAACAGGAGGTTAAGAAAGATCGA, 0.145.
In turn, TCTTGTAGATCAACAGGAAGTTAAGAAAGATCGA returned a PBM binding z-score of -0.339.
As to TAGCCTAGGTCATGGACCAGTATACCACGCGAAC, the PBM binding z-score was found to be 4.21.
Same read-out and setting: in the case of TCTCGGAGGACACGAAAGGTCCGAGCTCGACATC it was 1.35; in that of TCTTGTAGATGAACAGGAGGTTAAGAAAGATCGA, 0.0838.
Same read-out and setting: with CCTAGTTGGTCAGAAGGTCACACACCGGATATGA the figure was 4.38.
CCTTACGGGACACTGACAGGTTATAGCATTTGGA displayed a PBM binding z-score of 0.903.
The sequence GATTCAGGGTCAAGGCCAGAGTACGCGTATTGAT showed a PBM binding z-score of 5.81.
TTGCCTAGGTCAGATCGGGCCAGTATACGCTATA had a PBM binding z-score of 3.6.
The same measure, in the same setting: in the case of TTACCAAGGTGAGCTGAGGTCGTTGACCCAACTC it was 0.471.

The next assay relates to RXRa DBDmut IVT, anti-RXR (DBD mutation: RXRa K156A/R161A, NR concentration 90 nM). The assay is described as above. In short, it runs like this:
as §1
In the case of GATACAGGGTCAGGTAGAGGCCAGAGTATGGAAA, the PBM binding z-score was determined as 0.77.
TTACCAAGGTGAGCTGAGGTCCTTGATCCAACTC: the PBM binding z-score was -0.639.
On the same count and under the same terms, in the case of AGAACGAGGGCAATGAGTTGAGAGCACGGGTGGC it was 1.93; in that of ATCGATAGGTCGTGAGGTGAGTATACAGAAAGGC, 0.0211.
Same read-out and setting: in the case of GATACAGGGTCAAGGCAAGAGTACGCGTATTGAT it was 2.63; in that of TCTAGTTGGTCACGCAGGTCACACACGACGGGTA, 1.03.
Take CTCGAAAGGTCGTGCTCAGGTGACTATACCAAAC: the PBM binding z-score amounted to 2.15.
Same read-out and setting: in the case of CATACTGGGCCAAAGGTCATTGATTCCAATGCTC it was 1.73; in that of TCGAGTAGGTTACCAATAGGGCATTCAGCTTTCT, 0.262.
On the same count and under the same terms, with CGTCCAAGGTCAAGGTCAGTGATAGAGACTCGAA the figure was 3.76; with ATATGTAGGATACATCCGGGTCATTCAGGCTATG, 0.223; with TCTAGTTGGTCAAGGAGGTCACACACGACGGGTA, 0.835.
Same read-out and setting: with GCATATACGTAATACAAGGTGAAAGTCCGATTGT the figure was 0.892; with ACTAGTTGGACAGCTGAGGTCACACACAATTCGG, 1.09.
Take CCTAGTTGGTCAAGGTCACACGCGCTATAGGTAC: the PBM binding z-score amounted to 2.18.
Same read-out and setting: with ATATGTAGGTTACGGGTCATTCAGGTTGGTTCGC the figure was 1.69; with ATCGAAAGCTCGTGAGGTGAGTATACAGAAAGGC, -0.842; with CCTATTAGTTGACCATCAGGGCAACCGAAGCTCG, 0.518.
On the same count and under the same terms, with TCGAGTAGGTGAGTCGGGGCATTCAGCCAACATA the figure was 0.0607; with ACTAGTTGGTCAGCTGAGCTCACACACAATTCGG, 0.194; with TCTTGTAGATCAAAGGGTAAGAAAGCCGAAGCCT, 0.629.
Still for that read-out and setting: with TATACAGGGTCAAAGGCCAGAATACGAATGTCGA the figure was 2.7; with TCTCGGAGGACATGAAGGTCAGAGCTTTCCAGAG, 0.811; with TTACCAAGGTGAAGGTCGTTGAGCCCTCTGTAGA, 0.1.
Sequence TCTGCTAGGTCAGTTGGTCAGCTATCGAGCTGCC displayed a PBM binding z-score of 0.537.
ACTAGCAGGCGAAGGGTCACTCAAGATTAGTCCG had a PBM binding z-score of 0.405.
In turn, ATATGTAGGCTATCGGGTCATTCAGTTTGCGCAT gave a PBM binding z-score of 1.1.
ATATGTACGTTACATCCGGGTCATTCAGGCTATG gave a PBM binding z-score of 1.2.
For the sequence CCTGCTAGGTCAATGGTCAGCGAAAGCAGCTCGC, the PBM binding z-score was 1.73.
Turning to TCTTGGAGATCAACAGGAGGTTAAGAAAGATCGA, the PBM binding z-score came out at 0.185.
Still for that read-out and setting: in the case of TCTTGTAGATCAACAGGAAGTTAAGAAAGATCGA it was 0.508; in that of TAGCCTAGGTCATGGACCAGTATACCACGCGAAC, 0.316.
Turning to TCTCGGAGGACACGAAAGGTCCGAGCTCGACATC, the PBM binding z-score amounted to 0.605.
The same measure, in the same setting: with TCTTGTAGATGAACAGGAGGTTAAGAAAGATCGA the figure was 0.572; with CCTAGTTGGTCAGAAGGTCACACACCGGATATGA, 0.926.
With CCTTACGGGACACTGACAGGTTATAGCATTTGGA, the PBM binding z-score came to 0.645.
The same measure, in the same setting: with GATTCAGGGTCAAGGCCAGAGTACGCGTATTGAT the figure was 3.03.
In the case of TTGCCTAGGTCAGATCGGGCCAGTATACGCTATA, the PBM binding z-score was 0.0965.
Regarding TTACCAAGGTGAGCTGAGGTCGTTGACCCAACTC, the PBM binding z-score is 0.101.
